Assay [1] can be described thus: ATG_TAL_CIS: Attagene CIS-FACTORIAL HepG2 Assay for human TAL Basal Promoter (AID 2282966).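 Also: background control endpoint measuring basal TAL promoter reporter mRNA not a specific factor.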 The following applies: HepG2 Attagene cis-factorial TAL promoter reporter; actives raise or lower the signal. An outline of the steps: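 Fluorescence of labelled reporter cDNA fragments, resolved by capillary electrophoresis, gave the readout. Human HepG2 liver cells carried transiently transfected cis-element reporter units and were treated for 24 hours; activity was fitted bidirectionally against DMSO.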

A short description of assay [2]: ATG_TGFb_CIS: Attagene CIS-FACTORIAL HepG2 Assay for human Transforming Growth Factor (TGF) (AID 2282967). The following applies: HepG2 Attagene CIS TGFb reporter, mRNA transcription; actives raise or lower the signal. An outline of the steps:
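Readout: fluorescently labeled reporter cDNA fragments resolved by capillary electrophoresis after RT-PCR. Transfected HepG2 cells dosed for 24 h; endogenous TF activity at TGFB1-linked cis element; gain or loss fitted relative to DMSO.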

The target of assay [3] is Nuclear receptor subfamily 1 group I member 3 (Homo sapiens) (UniProt Q14994). The experiment in a line: ATG_CAR_TRANS: Attagene TRANS-FACTORIAL HepG2 Assay for human Constitutive Androstane Receptor (CAR) (AID 2282969; active = hit-call score of the fitted dose curve at least 0.9, where 1 is the maximum;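 also: activators raise reporter mRNA above DMSO so AC50 marks induction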). The settings on record: HepG2 Attagene TRANS-FACTORIAL CAR reporter. An outline of the steps: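 HepG2 cells transiently transfected with multiplexed GAL4-UAS reporter units expressing chimeric NR-Gal4 proteins; compound exposure 24 h. Reporter mRNA measured by RT-PCR, 6-FAM labelling, HpaI digestion and capillary electrophoresis; gain-of-signal fitted against DMSO baseline.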
Chain of Nuclear receptor subfamily 1 group I member 3 (Homo sapiens) (Q14994 whole entry, looked up, the tested form may be a part): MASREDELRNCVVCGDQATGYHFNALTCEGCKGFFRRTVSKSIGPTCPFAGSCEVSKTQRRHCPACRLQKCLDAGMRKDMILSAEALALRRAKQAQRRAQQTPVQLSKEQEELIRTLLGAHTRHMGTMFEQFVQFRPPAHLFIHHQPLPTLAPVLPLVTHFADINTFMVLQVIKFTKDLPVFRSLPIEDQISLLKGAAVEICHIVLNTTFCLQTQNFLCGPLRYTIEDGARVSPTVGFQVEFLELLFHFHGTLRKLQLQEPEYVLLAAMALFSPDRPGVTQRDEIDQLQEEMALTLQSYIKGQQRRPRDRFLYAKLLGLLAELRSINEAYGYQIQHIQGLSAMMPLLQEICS

Assay [4] addresses X-box-binding protein 1 (Homo sapiens) (UniProt P17861). Briefly: ATG_Xbp1_CIS: Attagene CIS-FACTORIAL HepG2 Assay for human X-box Binding Protein 1 (XBP1) (AID 2282972). The settings on record: HepG2 XBP1 cis-element reporter, Attagene multiplex; actives raise or lower the signal. An outline of the steps:
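HepG2 cells transiently transfected with multiple cis-element reporter units report endogenous TF activity; 24 h exposure, then reporter mRNA measured by RT-PCR, 6-FAM labelling, HpaI digestion and capillary electrophoresis. Bidirectional fitting versus DMSO.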

Assay [5] addresses Estrogen-related receptor gamma (Homo sapiens) (UniProt P62508). The experiment in a line: ATG_ERRg_TRANS: Attagene TRANS-FACTORIAL HepG2 Assay for human Estrogen-Related Receptor gamma (ERRg) (AID 2282977; active = hit-call score of the fitted dose curve at least 0.9, where 1 is the maximum;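 also: hits increase reporter signal over DMSO so potencies reflect activators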). The settings on record: HepG2 Attagene TRANS reporter, ERRg transactivation. In a few lines:
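HepG2 cells transiently transfected with multiplexed GAL4-UAS reporter units driven by chimeric NR-Gal4 proteins; 24 h exposure. Reporter mRNA quantified by RT-PCR, fluorescent labelling, HpaI digestion and capillary electrophoresis; gain of signal vs DMSO.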

Assay [6] addresses Glucocorticoid receptor (Homo sapiens) (UniProt P04150). Briefly: ATG_GR_TRANS: Attagene TRANS-FACTORIAL HepG2 Assay for human Glucocorticoid Receptor (GR) (AID 2282978; active = hit-call score of the fitted dose curve at least 0.9, where 1 is the maximum;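 also: activators score as hits since higher reporter transcript over DMSO is fitted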). The following applies: HepG2 Attagene TRANS GR reporter, mRNA transcription. In a few lines: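 Transient MRTU transfection of HepG2 (GAL4-UAS reporters, exogenous NR-GAL4 chimeras), 24 h dosing. Readout: reporter transcript via RT-PCR + capillary electrophoresis fluorescence. Positive direction vs DMSO baseline.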

The target in assay [7] is Bile acid receptor (Homo sapiens) (UniProt Q96RI1). Briefly: ATG_FXR_TRANS: Attagene TRANS-FACTORIAL HepG2 Assay for Farnesoid X Receptor (FXR) (AID 2282979; active = hit-call score of the fitted dose curve at least 0.9, where 1 is the maximum;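 also: hits raise reporter mRNA above DMSO so AC50 marks FXR activation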). The settings on record: HepG2 Attagene TRANS FXR-GAL4 reporter transcription. In a few lines:
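Transient transfection of HepG2 with multiplexed GAL4-UAS reporter units; exogenous FXR-GAL4 chimera. Dose 24 h → TriZol RNA → oligo(dT) RT → PCR, 6-FAM primer extension, HpaI cut → CE. Gain vs DMSO.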

In assay [8] the target is Oxysterols receptor LXR-alpha (Homo sapiens) (UniProt Q13133). Briefly: ATG_LXRa_TRANS: Attagene TRANS-FACTORIAL HepG2 Assay for human Liver X Receptor alpha (LXRa) (AID 2282980; active = hit-call score of the fitted dose curve at least 0.9, where 1 is the maximum). The settings on record: HepG2 Attagene TRANS reporter, LXRa transactivation. An outline of the steps:
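Transfect HepG2 with GAL4-UAS multiplex reporter constructs (TRANS format, chimeric receptor-GAL4); treat 24 h; extract RNA, reverse-transcribe, PCR-amplify, FAM-label, HpaI-digest; resolve fragments by capillary electrophoresis. Upward response vs DMSO.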

Assay [9] addresses Hepatocyte nuclear factor 4-alpha (Homo sapiens) (UniProt P41235). The experiment in a line: ATG_HNF4a_TRANS: Attagene TRANS-FACTORIAL HepG2 Assay for human Hepatocyte Nuclear Factor 4 alpha (HNF4a) (AID 2282982; active = hit-call score of the fitted dose curve at least 0.9, where 1 is the maximum). The settings on record: HepG2 HNF4a transactivation reporter, mRNA readout. An outline of the steps: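 Cells used were human HepG2, transiently carrying GAL4-UAS reporter units read out against exogenous NR-GAL4 chimeras. Reporter transcript levels after 24 h dosing were quantified by fluorescent RT-PCR and capillary electrophoresis.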

Assay [10] is described as follows: ATG_M_06_TRANS: Attagene TRANS-FACTORIAL HepG2 Assay for M06 Transcription Factor (Internal Marker) (AID 2282983; active = hit-call score of the fitted dose curve at least 0.9, where 1 is the maximum). The following applies: HepG2 Attagene TRANS M06 internal marker reporter. An outline of the steps: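 Transfect HepG2 with MRTUs → dose compounds 24 h → isolate RNA, oligo(dT) RT → PCR with reporter primers → 6-FAM primer extension → HpaI digest → CE fragment analysis. Positive direction vs DMSO.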

Assay [11] is described as follows: ATG_M_32_TRANS: Attagene TRANS-FACTORIAL HepG2 Assay for M32 Transcription Factor (Internal Marker) (AID 2282984; active = hit-call score of the fitted dose curve at least 0.9, where 1 is the maximum;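 also: transcript level of a background control reporter unit measured by RT-PCR and capillary electrophoresis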). The following applies: HepG2 Attagene TRANS M32 internal marker reporter. In a few lines: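 Human hepatoma HepG2, transient MRTU transfection, 24 h treatment. RNA → RT-PCR → fluorescent primer extension → HpaI digest (2 h, 37 C) → CE. Positive-direction fit vs DMSO.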

In assay [12] the target is Nuclear receptor subfamily 4 group A member 2 (Homo sapiens) (UniProt P43354). The experiment in a line: ATG_NURR1_TRANS: Attagene TRANS-FACTORIAL HepG2 Assay for human Nuclear Receptor Related Protein 1 (NURR1) (AID 2282985; active = hit-call score of the fitted dose curve at least 0.9, where 1 is the maximum). The settings on record: HepG2 Attagene TRANS reporter, mRNA readout. In a few lines: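 After 24 h chemical dosing, total RNA from transiently transfected HepG2 cells was reverse-transcribed and reporter cDNA PCR-amplified, FAM-labelled and analysed by capillary electrophoresis. Activity fitted in positive direction, DMSO as negative control.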
Chain of Nuclear receptor subfamily 4 group A member 2 (Homo sapiens) (P43354 whole entry, looked up): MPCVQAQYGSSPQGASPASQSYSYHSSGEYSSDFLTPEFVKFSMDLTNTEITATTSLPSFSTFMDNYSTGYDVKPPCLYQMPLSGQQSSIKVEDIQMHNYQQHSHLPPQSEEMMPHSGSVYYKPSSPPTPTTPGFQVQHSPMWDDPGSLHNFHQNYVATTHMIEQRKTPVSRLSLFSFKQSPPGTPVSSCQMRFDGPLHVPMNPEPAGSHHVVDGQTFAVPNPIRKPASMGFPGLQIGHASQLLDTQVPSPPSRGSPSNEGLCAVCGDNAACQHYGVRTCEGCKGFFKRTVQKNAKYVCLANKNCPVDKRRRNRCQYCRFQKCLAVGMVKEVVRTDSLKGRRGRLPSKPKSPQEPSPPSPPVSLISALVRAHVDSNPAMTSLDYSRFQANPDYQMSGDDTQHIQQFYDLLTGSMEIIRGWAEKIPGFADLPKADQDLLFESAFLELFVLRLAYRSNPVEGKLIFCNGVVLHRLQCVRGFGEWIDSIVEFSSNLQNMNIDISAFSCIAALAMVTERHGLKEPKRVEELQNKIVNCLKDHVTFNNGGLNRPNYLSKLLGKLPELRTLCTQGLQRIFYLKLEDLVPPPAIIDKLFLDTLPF

The target in assay [13] is Transcriptional activator Myb (Homo sapiens) (UniProt P10242). Briefly: ATG_Myb_CIS: Attagene CIS-FACTORIAL HepG2 Assay for human Myeloblastosis (Myb) Proto-Oncogene Transcription Factor (AID 2282986). The following applies: HepG2 Attagene CIS-FACTORIAL Myb reporter transcription; actives raise or lower the signal. In a few lines:
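HepG2, transient MRTU transfection (cis-element promoters, endogenous TF activity), 24 h compound exposure. Readout: reporter mRNA via RT-PCR, 6-FAM labeling, HpaI digest, capillary electrophoresis. Gain/loss fit vs DMSO.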

Assay [14] has as its target Nuclear respiratory factor 1 (Homo sapiens) (UniProt Q16656). The experiment in a line: ATG_NRF1_CIS: Attagene CIS-FACTORIAL HepG2 Assay for human Nuclear Respiratory Factor 1 (NRF1) Orphan Gene (AID 2282987). The following applies: HepG2 NRF1 cis-element reporter, Attagene multiplex; actives raise or lower the signal. In a few lines:
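Endogenous NRF1-driven reporter transcription measured in transiently transfected human HepG2 liver cells. Readout: reporter mRNA by RT-PCR and capillary electrophoresis with fluorescence detection, 24 h post-dosing. Gain or loss of signal fitted relative to DMSO baseline.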

A short description of assay [15]: ATG_NFI_CIS: Attagene CIS-FACTORIAL HepG2 Assay for human Nuclear Factor I (NFI) (AID 2282989). The following applies: HepG2 cis-regulatory reporter, NFI response element transcription; actives raise or lower the signal. An outline of the steps: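 Read-out: reporter mRNA via RT-PCR plus capillary electrophoresis with fluorescence detection. Transiently transfected HepG2 (endogenous TF activity on cis promoters), 24 h compound exposure; gain or loss of signal fitted against DMSO.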

For assay [16], the target named is Myc proto-oncogene protein (Homo sapiens) (UniProt P01106). The experiment in a line: ATG_Myc_CIS: Attagene CIS-FACTORIAL HepG2 Assay for human Myelocytomatosis (Myc) Proto-Oncogene Transcription Factor (AID 2282990). The settings on record: HepG2, Attagene cis-reporter transcription factor activity; actives raise or lower the signal. In a few lines:
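HepG2 cells transiently transfected with multiple cis-promoter-driven reporter transcription units, so endogenous TF activity is read. After 24 h compound exposure, reporter mRNA was quantified by RT-PCR, 6-FAM labelling, HpaI digestion and capillary electrophoresis; bidirectional fit versus DMSO.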

Assay [17] in a line: ATG_VDRE_CIS: Attagene CIS-FACTORIAL HepG2 Assay for human Vitamin D Receptor Element (VDRE) (AID 2282968). The following applies: HepG2 VDRE cis-reporter transcription, actives raise or lower the signal. An outline of the steps: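 RT-PCR/CE readout of reporter mRNA; HepG2, transient transfection, 24 h dosing; DMSO baseline; bidirectional analysis.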
Assay [18] in a line: ATG_M_19_TRANS: Attagene TRANS-FACTORIAL HepG2 Assay for M19 Transcription Factor (Internal Marker) (AID 2282974; active = hit-call score of the fitted dose curve at least 0.9, where 1 is the maximum). The following applies: HepG2 Attagene TRANS-FACTORIAL M19 internal marker reporter. In a few lines: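 24 h chemical exposure of transiently transfected HepG2 (MRTU library). RNA → oligo(dT) RT → PCR → 6-FAM labelling → HpaI cut → CE fluorescence. Positive-direction fit vs DMSO baseline; background internal-marker readout.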

For assay [19], the target named is Oxysterols receptor LXR-beta (Homo sapiens) (UniProt P55055). Briefly: ATG_LXRb_TRANS: Attagene TRANS-FACTORIAL HepG2 Assay for human Liver X Receptor beta (LXRb) (AID 2282981; active = hit-call score of the fitted dose curve at least 0.9, where 1 is the maximum). The settings on record: HepG2 Attagene TRANS GAL4-LXRb reporter, mRNA. An outline of the steps: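 In this TRANS format, exogenous chimeric NR-Gal4 protein activity, not endogenous factors, drives reporter expression in transfected human HepG2 cells. Exposure lasted 24 h; reporter mRNA was read by fluorescent capillary electrophoresis.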
Chain of Oxysterols receptor LXR-beta (Homo sapiens) (P55055 whole entry, looked up, the tested form may be a part): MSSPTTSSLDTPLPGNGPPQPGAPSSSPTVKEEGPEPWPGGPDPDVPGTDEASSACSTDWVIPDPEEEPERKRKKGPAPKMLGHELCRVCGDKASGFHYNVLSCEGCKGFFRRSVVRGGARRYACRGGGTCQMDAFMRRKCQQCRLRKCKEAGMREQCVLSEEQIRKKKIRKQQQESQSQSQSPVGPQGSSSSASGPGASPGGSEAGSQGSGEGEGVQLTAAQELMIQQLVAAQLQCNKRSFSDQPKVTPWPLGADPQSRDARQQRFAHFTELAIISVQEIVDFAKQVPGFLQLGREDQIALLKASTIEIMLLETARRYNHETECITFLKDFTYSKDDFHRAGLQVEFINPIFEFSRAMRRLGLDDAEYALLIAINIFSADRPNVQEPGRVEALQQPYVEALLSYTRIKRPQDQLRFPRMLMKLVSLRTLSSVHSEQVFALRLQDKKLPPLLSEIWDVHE

Each structure is given as a SMILES string. Results filed as inconclusive are left out. Some compounds were tested as several samples or in several runs, with calls that do not always agree. Active and inactive are the calls of the source. The calls were made as follows, unless noted: active = hit-call score of the fitted dose curve at least 0.9, where 1 is the maximum; inactive = score below 0.9.

The text below walks through data of PubChem BioAssay (EPA / NIEHS).

As a reminder, the AC50 is the midpoint of the concentration-response curve, whichever way the signal moves.

Chain of Nuclear respiratory factor 1 (Homo sapiens) (Q16656 whole entry, looked up): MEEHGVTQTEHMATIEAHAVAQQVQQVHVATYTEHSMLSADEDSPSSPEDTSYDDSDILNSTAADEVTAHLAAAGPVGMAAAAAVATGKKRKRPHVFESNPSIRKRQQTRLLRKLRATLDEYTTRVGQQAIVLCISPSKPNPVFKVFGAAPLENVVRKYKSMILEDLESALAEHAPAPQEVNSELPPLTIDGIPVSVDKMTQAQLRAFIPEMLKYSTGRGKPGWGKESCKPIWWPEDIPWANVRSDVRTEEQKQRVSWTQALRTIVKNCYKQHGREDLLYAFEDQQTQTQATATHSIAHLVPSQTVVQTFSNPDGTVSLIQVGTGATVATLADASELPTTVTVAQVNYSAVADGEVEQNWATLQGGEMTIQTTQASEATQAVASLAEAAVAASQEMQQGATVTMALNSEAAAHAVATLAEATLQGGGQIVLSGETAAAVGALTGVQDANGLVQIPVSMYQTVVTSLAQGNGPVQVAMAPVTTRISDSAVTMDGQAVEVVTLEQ
Chain of Myc proto-oncogene protein (Homo sapiens) (P01106 whole entry, looked up): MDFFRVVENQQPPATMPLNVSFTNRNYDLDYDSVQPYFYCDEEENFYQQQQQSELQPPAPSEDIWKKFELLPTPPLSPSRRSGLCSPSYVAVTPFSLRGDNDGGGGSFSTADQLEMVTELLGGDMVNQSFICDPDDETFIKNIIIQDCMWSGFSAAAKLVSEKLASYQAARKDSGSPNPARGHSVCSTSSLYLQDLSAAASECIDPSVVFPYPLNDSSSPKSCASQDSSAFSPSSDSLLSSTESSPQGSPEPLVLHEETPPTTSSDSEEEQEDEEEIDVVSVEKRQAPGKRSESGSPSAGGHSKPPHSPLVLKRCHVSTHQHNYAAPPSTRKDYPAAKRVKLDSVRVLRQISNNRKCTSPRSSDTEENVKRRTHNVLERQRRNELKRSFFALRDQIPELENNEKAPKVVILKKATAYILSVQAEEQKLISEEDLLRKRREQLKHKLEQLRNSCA
Chain of X-box-binding protein 1 (Homo sapiens) (P17861 whole entry, looked up): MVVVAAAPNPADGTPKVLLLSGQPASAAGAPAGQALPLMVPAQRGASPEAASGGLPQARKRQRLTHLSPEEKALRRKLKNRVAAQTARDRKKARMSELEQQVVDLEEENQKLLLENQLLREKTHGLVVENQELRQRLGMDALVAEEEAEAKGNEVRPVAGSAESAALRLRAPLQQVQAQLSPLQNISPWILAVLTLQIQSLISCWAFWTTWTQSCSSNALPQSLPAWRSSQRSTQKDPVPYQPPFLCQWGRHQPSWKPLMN
Chain of Glucocorticoid receptor (Homo sapiens) (P04150 whole entry, looked up, the tested form may be a part): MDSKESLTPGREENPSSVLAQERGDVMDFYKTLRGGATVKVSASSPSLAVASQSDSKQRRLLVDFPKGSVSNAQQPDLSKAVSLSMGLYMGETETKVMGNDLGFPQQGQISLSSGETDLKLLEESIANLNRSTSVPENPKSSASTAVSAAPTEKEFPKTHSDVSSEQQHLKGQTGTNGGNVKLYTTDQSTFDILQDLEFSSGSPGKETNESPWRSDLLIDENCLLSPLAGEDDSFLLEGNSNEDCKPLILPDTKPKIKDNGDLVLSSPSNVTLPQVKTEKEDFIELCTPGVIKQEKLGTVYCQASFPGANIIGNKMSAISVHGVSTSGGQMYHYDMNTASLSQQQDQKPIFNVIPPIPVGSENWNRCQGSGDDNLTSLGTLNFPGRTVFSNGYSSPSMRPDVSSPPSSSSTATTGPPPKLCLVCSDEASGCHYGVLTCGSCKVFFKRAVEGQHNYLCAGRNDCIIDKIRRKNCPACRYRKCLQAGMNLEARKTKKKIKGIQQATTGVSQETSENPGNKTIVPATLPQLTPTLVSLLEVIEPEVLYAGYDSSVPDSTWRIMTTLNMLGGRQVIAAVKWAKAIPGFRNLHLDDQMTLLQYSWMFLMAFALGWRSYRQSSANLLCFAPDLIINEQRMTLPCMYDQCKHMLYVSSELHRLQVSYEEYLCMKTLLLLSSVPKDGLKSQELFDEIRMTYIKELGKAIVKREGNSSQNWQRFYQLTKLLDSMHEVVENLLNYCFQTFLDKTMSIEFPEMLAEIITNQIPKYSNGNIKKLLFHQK
Chain of Transcriptional activator Myb (Homo sapiens) (P10242 whole entry, looked up): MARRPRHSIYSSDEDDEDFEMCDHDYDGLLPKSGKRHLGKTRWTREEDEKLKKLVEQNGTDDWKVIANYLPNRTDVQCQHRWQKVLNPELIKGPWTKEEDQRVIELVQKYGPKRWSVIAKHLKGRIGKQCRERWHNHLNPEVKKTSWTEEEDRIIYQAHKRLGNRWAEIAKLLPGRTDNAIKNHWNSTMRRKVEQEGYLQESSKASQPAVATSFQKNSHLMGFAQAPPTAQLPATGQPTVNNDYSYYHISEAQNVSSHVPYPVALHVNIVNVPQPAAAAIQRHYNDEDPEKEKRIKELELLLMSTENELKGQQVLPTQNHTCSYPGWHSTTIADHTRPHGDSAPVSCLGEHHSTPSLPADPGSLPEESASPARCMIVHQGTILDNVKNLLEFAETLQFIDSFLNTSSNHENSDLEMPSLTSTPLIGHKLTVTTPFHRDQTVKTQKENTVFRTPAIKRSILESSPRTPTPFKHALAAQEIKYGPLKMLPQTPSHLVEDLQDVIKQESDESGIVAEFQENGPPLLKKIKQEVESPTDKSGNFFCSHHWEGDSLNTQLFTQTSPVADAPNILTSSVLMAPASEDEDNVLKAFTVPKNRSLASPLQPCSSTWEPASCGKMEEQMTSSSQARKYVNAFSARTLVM
Chain of Bile acid receptor (Homo sapiens) (Q96RI1 whole entry, looked up, the tested form may be a part): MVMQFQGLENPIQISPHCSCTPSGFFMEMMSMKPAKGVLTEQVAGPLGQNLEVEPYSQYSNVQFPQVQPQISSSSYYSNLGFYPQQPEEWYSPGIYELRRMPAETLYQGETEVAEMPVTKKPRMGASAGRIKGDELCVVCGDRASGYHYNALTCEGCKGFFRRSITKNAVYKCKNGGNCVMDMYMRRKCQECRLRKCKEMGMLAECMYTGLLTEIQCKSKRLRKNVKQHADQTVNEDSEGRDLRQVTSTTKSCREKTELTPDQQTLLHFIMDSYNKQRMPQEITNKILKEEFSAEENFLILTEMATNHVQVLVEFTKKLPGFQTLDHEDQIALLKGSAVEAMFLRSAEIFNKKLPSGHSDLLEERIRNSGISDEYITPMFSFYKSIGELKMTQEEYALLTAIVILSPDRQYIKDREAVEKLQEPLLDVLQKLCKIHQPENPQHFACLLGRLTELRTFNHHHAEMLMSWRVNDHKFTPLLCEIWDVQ
Chain of Oxysterols receptor LXR-alpha (Homo sapiens) (Q13133 whole entry, looked up, the tested form may be a part): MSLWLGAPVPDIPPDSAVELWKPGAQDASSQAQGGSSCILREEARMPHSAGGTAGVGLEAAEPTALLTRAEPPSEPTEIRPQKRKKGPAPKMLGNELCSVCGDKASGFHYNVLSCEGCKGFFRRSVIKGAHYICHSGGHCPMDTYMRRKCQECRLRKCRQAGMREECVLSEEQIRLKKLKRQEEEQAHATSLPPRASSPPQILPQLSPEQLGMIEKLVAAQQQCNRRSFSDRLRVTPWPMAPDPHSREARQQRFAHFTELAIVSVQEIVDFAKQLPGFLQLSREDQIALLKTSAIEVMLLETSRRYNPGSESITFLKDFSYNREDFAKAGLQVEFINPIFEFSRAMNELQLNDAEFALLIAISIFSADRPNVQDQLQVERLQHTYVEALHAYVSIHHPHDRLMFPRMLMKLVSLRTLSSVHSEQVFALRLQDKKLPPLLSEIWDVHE

Consider `O=C(O)CN(CC(=O)O)CC(=O)O`, for which the result in assay [1], in [2], in assay [3], in assay [4], in assay [5] and in assay [6] was inactive. The outcome in assay [7], in [8], in [9], in assay [10], in [11] and in assay [12] was inactive. For the same compound, the compound was classed as inactive in [14], in assay [15] and in assay [16]. Also, the half-maximal activity concentration (AC50) in [13] is 0.386 µM (active).

For `NCCOCCOCCN`, the compound was called inactive in [1], in assay [2], in assay [17], in assay [3], in assay [4] and in assay [18]. The result in assay [6], in assay [19], in assay [10], in assay [11], in assay [12] and in assay [13] was inactive. The compound was classed as inactive in assay [14], in assay [15] and in assay [16].

For the compound `CCCCCCC(C=O)=Cc1ccccc1`, the compound was called inactive in [1], in assay [2], in assay [17], in assay [3], in assay [4] and in assay [18]. Also, the compound was called inactive in assay [6], in assay [7], in [8], in [19], in assay [9] and in assay [10]. The compound was called inactive in assay [11], in [12], in assay [13], in [14], in assay [15] and in assay [16]. In addition, the concentration at half-maximal activity (AC50) in assay [4] and in assay [15] was 60 µM (active) in each case.

Take `Oc1ccccc1O`: the result in assay [1], in assay [2], in [3], in [18], in [6] and in assay [11] was inactive. The compound was called inactive in assay [12], in assay [13], in assay [14], in [15] and in assay [16]. Further, the AC50 in assay [17] was 27.5 µM (active); in assay [4], 35.7 µM (active).
